Source: PubChem BioAssay (EPA / NIEHS)
Activity calls are given as the source filed them. How the source made its calls: active means hit-call score of the fitted dose curve at least 0.9, where 1 is the maximum; inactive means score below 0.9.

assay: APR_HepG2_MitoticArrest_24hr: Apredica 24-hour HepG2 Assay for Mitotic Arrest (AID 2282910); settings: high-content imaging, actives raise or lower the signal
In short: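 High-content imaging of fixed HepG2 cells labeled with Hoechst 33342 and anti-phospho-histone H3, after 24 h treatment. Ten concentrations 0.39 to 200 uM in duplicate, final DMSO 0.5%; changes fitted both directions relative to DMSO.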

SMILES	outcome
N#CN=C1SCCN1Cc1ccc(Cl)nc1	inactive
CCCC(=NOCC)C1=C(O)CC(CC(C)SCC)CC1=O (configuration not stated)	inactive
CC1(C)CCC(=Cc2ccc(Cl)cc2)C1(O)Cn1cncn1 (configuration not stated)	inactive
Cc1cc(C)nc(Nc2ccccc2)n1	inactive
CCOc1nc(C(Cl)(Cl)Cl)ns1	inactive
CC(C)Nc1nc(Cl)nc(NC(C)C)n1	inactive
O=c1n(Cl)c(=O)n(Cl)c(=O)n1Cl	inactive
CCCN(CC)CC1COC2(CCC(C(C)(C)C)CC2)O1 (configuration not stated)	inactive
Cc1nc(N(C)C)nc(OC(=O)N(C)C)c1C	inactive
Clc1nc(Cl)nc(Nc2ccccc2Cl)n1	inactive
CS(=O)(=O)c1ccc(C(=O)C2C(=O)CCCC2=O)c([N+](=O)[O-])c1	inactive
Nc1c(Cl)c(F)nc(OCC(=O)O)c1Cl	inactive
CCN(CC)c1nc(C)cc(OP(=S)(OC)OC)n1	inactive
CCCCC(O)(Cn1cncn1)c1ccc(Cl)cc1Cl (configuration not stated)	inactive
COc1ccc(-c2ccccc2)cc1NNC(=O)OC(C)C	inactive
CSC(=O)c1c(C(F)F)nc(C(F)(F)F)c(C(=O)SC)c1CC(C)C	inactive
CCOC(=O)C(C)OC(=O)c1cc(Oc2ccc(C(F)(F)F)cc2Cl)ccc1[N+](=O)[O-] (configuration not stated)	inactive
O=P(O)(O)CCCl	inactive

SMILES	outcome
COCC(C)N(C(=O)CCl)c1c(C)csc1C (configuration not stated)	inactive
COC(=O)c1c(C(F)F)nc(C(F)(F)F)c(C2=NCCS2)c1CC(C)C	inactive
CCN(CC)C(=O)C(C)Oc1cccc2ccccc12 (configuration not stated)	inactive
CNC(=O)N(C)c1nnc(C(C)(C)C)s1	inactive
CCOP(=O)(OCC)Oc1nc(Cl)c(Cl)cc1Cl	inactive
CC(C)C1(C)N=C(c2ncccc2C(=O)O)NC1=O (configuration not stated)	inactive
CC(C)N1C(=O)c2ccccc2NS1(=O)=O	inactive
COC(=O)NC(=S)Nc1ccccc1NC(=S)NC(=O)OC	inactive
CC(C)(C)C(=O)C(Oc1ccc(Cl)cc1)n1cncn1 (configuration not stated)	inactive
CCC(C)n1c(=O)[nH]c(C)c(Br)c1=O (configuration not stated)	inactive
CCNP(=S)(OC)O/C(C)=C/C(=O)OC(C)C (configuration not stated)	inactive
CC(C)NC(=O)N1CC(=O)N(c2cc(Cl)cc(Cl)c2)C1=O	inactive
CCCCOCN(C(=O)CCl)c1c(CC)cccc1CC	inactive
O=C(O)c1c(Cl)ccc2cc(Cl)cnc12	inactive
CO/N=C(/C1=NOCCO1)c1ccccc1Oc1ncnc(Oc2ccccc2Cl)c1F	inactive
CC1(C)C(C=C(Cl)Cl)C1C(=O)OC(C#N)c1cccc(Oc2ccccc2)c1 (configuration not stated)	inactive
Nc1c(Cl)c(Cl)nc(C(=O)O)c1Cl	inactive
CC1(C)CON(Cc2ccccc2Cl)C1=O	inactive

assay: APR_HepG2_MitoMembPot_24hr: Apredica 24-hour HepG2 Assay for Mitochondrial Membrane Potential (AID 2282911); settings: imaging, actives raise or lower the signal
In short: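 HepG2, 24 hr dosing, 10 concentrations 0.39–200 uM, 0.5% DMSO final. Live-cell MitoTracker Red CMXRos 250 nM 30 min, then 3.7% formaldehyde fix. HCS fluorescence imaging, 20x; bidirectional fit vs DMSO baseline.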

SMILES	outcome	AC50
N#CN=C1SCCN1Cc1ccc(Cl)nc1	inactive	
CCCC(=NOCC)C1=C(O)CC(CC(C)SCC)CC1=O (configuration not stated)	inactive	
CC1(C)CCC(=Cc2ccc(Cl)cc2)C1(O)Cn1cncn1 (configuration not stated)	inactive	
Cc1cc(C)nc(Nc2ccccc2)n1		75.7 µM (active)
CCOc1nc(C(Cl)(Cl)Cl)ns1	inactive	
CC(C)Nc1nc(Cl)nc(NC(C)C)n1		110 µM (active)
O=c1n(Cl)c(=O)n(Cl)c(=O)n1Cl	inactive	
CCCN(CC)CC1COC2(CCC(C(C)(C)C)CC2)O1 (configuration not stated)	inactive	
Cc1nc(N(C)C)nc(OC(=O)N(C)C)c1C	inactive	
Clc1nc(Cl)nc(Nc2ccccc2Cl)n1	inactive	
CS(=O)(=O)c1ccc(C(=O)C2C(=O)CCCC2=O)c([N+](=O)[O-])c1	inactive	
Nc1c(Cl)c(F)nc(OCC(=O)O)c1Cl	inactive	
CCN(CC)c1nc(C)cc(OP(=S)(OC)OC)n1	inactive	
CCCCC(O)(Cn1cncn1)c1ccc(Cl)cc1Cl (configuration not stated)	inactive	
COc1ccc(-c2ccccc2)cc1NNC(=O)OC(C)C	inactive	
CSC(=O)c1c(C(F)F)nc(C(F)(F)F)c(C(=O)SC)c1CC(C)C	inactive	
CCOC(=O)C(C)OC(=O)c1cc(Oc2ccc(C(F)(F)F)cc2Cl)ccc1[N+](=O)[O-] (configuration not stated)	inactive	
O=P(O)(O)CCCl	inactive	

SMILES	outcome	AC50
COCC(C)N(C(=O)CCl)c1c(C)csc1C (configuration not stated)	inactive	
COC(=O)c1c(C(F)F)nc(C(F)(F)F)c(C2=NCCS2)c1CC(C)C	inactive	
CCN(CC)C(=O)C(C)Oc1cccc2ccccc12 (configuration not stated)	inactive	
CNC(=O)N(C)c1nnc(C(C)(C)C)s1	inactive	
CCOP(=O)(OCC)Oc1nc(Cl)c(Cl)cc1Cl	inactive	
CC(C)C1(C)N=C(c2ncccc2C(=O)O)NC1=O (configuration not stated)	inactive	
CC(C)N1C(=O)c2ccccc2NS1(=O)=O	inactive	
COC(=O)NC(=S)Nc1ccccc1NC(=S)NC(=O)OC		26 µM (active)
CC(C)(C)C(=O)C(Oc1ccc(Cl)cc1)n1cncn1 (configuration not stated)	inactive	
CCC(C)n1c(=O)[nH]c(C)c(Br)c1=O (configuration not stated)	inactive	
CCNP(=S)(OC)O/C(C)=C/C(=O)OC(C)C (configuration not stated)	inactive	
CC(C)NC(=O)N1CC(=O)N(c2cc(Cl)cc(Cl)c2)C1=O	inactive	
CCCCOCN(C(=O)CCl)c1c(CC)cccc1CC	inactive	
O=C(O)c1c(Cl)ccc2cc(Cl)cnc12	inactive	
CO/N=C(/C1=NOCCO1)c1ccccc1Oc1ncnc(Oc2ccccc2Cl)c1F		0.309 µM (active)
CC1(C)C(C=C(Cl)Cl)C1C(=O)OC(C#N)c1cccc(Oc2ccccc2)c1 (configuration not stated)	inactive	
Nc1c(Cl)c(Cl)nc(C(=O)O)c1Cl	inactive	
CC1(C)CON(Cc2ccccc2Cl)C1=O	inactive	
